Measured values taken from PubChem BioAssay.
Unmarked numbers belong to inactive results. Entries that show only a call come without a potency. For some of these results: Potency and affinity values are given separately. Calls of active or inactive are those of the source. Unless noted, no rule for the calls is given here.

Key:
[1] = antimalarial activity against Dd2 strain (AID 2302;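 active = growth inhibition above 50% at the single 2 µM test dose, taken to imply half-maximal potency below 2 µM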); conditions: P. falciparum Dd2 in RBCs, LDH growth readout, 72 h; at 2 µM; hits give high values
[2] = HepG2 cytotoxicity, primary screen, cytotoxicity control for P. falciparum antimalarial project, cell-based, ATP luminescence (AID 2303;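 active = inhibition above 50%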); conditions: HepG2 viability, 24-48 h, at 10 µM, hits give high values
[3] = target: L-lactate dehydrogenase (Plasmodium falciparum (isolate CDC / Honduras)) (UniProt Q27743); assay: PfLDH activity inhibition – cell lysate, 3D7 strain, counter-screen for P. falciparum growth inhibition project (AID 2304); conditions: P. falciparum 3D7 crude extract, LDH APAD/NBT absorbance; at 2 µM; hits give high values
[4] = inhibition of 3D7 malaria parasite growth – strain 3D7 (AID 2306); conditions: P. falciparum 3D7 erythrocytic growth, LDH absorbance, 72 h; at 2 µM; hits give high values
[5] = target: Calcium-dependent protein kinase 1 (Plasmodium falciparum (isolate 3D7)) (UniProt P62344); assay: PfCDPK1 kinase inhibitors, biochemical, TCAMS library (AID 1159585; cut-off not given, nearly all actives have IC50 up to about 0.98 µM;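 also: inhibitors leave more ATP so luminescence rises with inhibition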); conditions: recombinant PfCDPK1, Kinase-Glo ATP depletion luminescence
[6] = target: Plasmodium falciparum protein kinase 6 (PK6, PF3D7_1337100) (UniProt Q8IDW1); assay: PfPK6 kinase inhibitors, biochemical, TCAMS library (AID 1159586); conditions: recombinant PfPK6, Kinase-Glo ATP depletion luminescence
[7] = target: Protein kinase 7 (PK7), Plasmodium falciparum 3D7 (PF3D7_0213400) (UniProt Q7YTF7); assay: inhibition of Plasmodium PK7 catalytic activity – biochemical, TCAMS antimalarial set, Kinase-Glo luminescence (AID 1159587); conditions: recombinant PfPK7, Kinase-Glo ATP depletion luminescence
[8] = target: Calcium-dependent protein kinase 4 (Plasmodium falciparum (isolate 3D7)) (UniProt Q8IBS5); assay: PfCDPK4 kinase inhibitors, biochemical, TCAMS library (AID 1159588; cut-off not given, nearly all actives have IC50 up to about 0.91 µM); conditions: recombinant PfCDPK4, Kinase-Glo ATP depletion luminescence
Chain of Calcium-dependent protein kinase 4 (Plasmodium falciparum (isolate 3D7)) (Q8IBS5 whole entry, looked up): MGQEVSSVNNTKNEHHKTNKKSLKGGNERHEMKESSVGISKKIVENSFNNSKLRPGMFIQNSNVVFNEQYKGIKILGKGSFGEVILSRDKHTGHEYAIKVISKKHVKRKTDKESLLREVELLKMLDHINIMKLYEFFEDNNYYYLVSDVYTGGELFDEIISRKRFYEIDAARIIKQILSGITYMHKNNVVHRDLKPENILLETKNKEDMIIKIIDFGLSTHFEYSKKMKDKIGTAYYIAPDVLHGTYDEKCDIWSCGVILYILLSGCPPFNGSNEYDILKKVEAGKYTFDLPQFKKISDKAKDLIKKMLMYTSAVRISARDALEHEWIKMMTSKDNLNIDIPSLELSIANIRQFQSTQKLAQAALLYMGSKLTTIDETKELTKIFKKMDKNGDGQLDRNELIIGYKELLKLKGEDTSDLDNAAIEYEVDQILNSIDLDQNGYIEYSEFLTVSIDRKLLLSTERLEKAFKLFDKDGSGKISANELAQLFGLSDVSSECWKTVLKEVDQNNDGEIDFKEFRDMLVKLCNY

Chain of L-lactate dehydrogenase (Plasmodium falciparum (isolate CDC / Honduras)) (Q27743 whole entry, looked up): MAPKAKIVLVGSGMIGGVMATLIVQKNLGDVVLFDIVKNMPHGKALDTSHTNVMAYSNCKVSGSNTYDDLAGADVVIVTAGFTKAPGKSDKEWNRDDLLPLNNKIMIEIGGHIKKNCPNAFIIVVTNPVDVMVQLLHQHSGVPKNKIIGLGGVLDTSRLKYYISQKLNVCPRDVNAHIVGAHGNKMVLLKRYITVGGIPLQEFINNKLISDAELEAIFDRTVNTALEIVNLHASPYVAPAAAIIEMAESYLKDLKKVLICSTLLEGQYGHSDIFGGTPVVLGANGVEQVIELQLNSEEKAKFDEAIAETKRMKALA
Chain of Protein kinase 7 (PK7), Plasmodium falciparum 3D7 (PF3D7_0213400) (Q7YTF7 1-343): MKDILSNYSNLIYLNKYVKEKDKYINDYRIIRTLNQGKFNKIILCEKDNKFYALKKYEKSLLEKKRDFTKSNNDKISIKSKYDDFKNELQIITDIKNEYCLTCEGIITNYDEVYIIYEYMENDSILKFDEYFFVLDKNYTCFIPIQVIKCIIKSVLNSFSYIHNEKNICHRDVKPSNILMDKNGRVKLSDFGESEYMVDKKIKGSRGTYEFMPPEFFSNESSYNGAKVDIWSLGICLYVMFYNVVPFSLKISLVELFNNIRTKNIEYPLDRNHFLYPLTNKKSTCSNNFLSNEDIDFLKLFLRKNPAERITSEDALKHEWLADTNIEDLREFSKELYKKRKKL
Chain of Plasmodium falciparum protein kinase 6 (PK6, PF3D7_1337100) (Q8IDW1 1-305): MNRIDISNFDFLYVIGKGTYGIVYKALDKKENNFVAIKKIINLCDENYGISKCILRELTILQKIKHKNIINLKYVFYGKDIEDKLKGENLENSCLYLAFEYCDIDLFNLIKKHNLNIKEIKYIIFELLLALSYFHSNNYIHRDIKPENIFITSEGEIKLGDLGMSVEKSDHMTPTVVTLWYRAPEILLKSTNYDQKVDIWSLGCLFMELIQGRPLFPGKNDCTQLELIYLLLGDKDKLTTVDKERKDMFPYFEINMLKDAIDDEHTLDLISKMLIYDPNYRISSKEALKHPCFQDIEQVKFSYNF
Chain of Calcium-dependent protein kinase 1 (Plasmodium falciparum (isolate 3D7)) (P62344 whole entry, looked up): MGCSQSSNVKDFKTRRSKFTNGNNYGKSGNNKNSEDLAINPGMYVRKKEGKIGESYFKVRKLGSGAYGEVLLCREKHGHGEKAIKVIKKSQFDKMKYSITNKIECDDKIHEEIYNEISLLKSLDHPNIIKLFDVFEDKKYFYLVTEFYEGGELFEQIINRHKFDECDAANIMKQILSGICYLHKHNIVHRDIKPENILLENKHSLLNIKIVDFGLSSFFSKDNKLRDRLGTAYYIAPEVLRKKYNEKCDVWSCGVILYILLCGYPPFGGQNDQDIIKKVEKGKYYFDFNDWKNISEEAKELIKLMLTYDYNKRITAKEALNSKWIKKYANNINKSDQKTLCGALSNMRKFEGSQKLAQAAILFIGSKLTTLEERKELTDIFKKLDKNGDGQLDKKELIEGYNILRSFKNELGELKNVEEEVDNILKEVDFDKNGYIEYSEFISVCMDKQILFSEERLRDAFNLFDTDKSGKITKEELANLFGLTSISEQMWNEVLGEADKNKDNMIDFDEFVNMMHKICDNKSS

Structure (SMILES) | growth inhibition [1] | inhibition [2] | inhibition [3] | growth inhibition [4] | outcome [5] | outcome [6] | outcome [7] | outcome [8]
CCCCCCOc1ccc(C(=O)NCCC2CCN(CCCCCNC(=O)C=Cc3ccc(Cl)c(Cl)c3)CC2)cc1 | 10% | 13% | 0% | 99% (active) | inactive | inactive | inactive | inactive
Cc1cccc2[nH]c(-c3ccc(-c4ccc(CN5CCN(c6ccncc6)CC5)cc4)s3)nc12 | 98% (active) | 85% (active) | 2% | 102% (active) | inactive | inactive | inactive | inactive
N#Cc1cccc(C(=O)Nc2cccc(-c3ccc(C(=O)Nc4cccnc4)cc3)c2)c1 | 10% | 39% | -1% | 89% (active) | inactive | inactive | inactive | inactive
CC(Cc1ccc(CNC(=O)c2ccc(CC(C)NCCc3cccc(Cl)c3)cc2)cc1)NCCc1cccc(Cl)c1 (stereo not drawn) | 66% (active) | 99% (active) | -2% | 99% (active) | inactive | inactive | inactive | inactive
Cc1cc(C(=O)NC2CCN(Cc3ccccc3)CC2)ccc1-c1nc2ccc(C(F)(F)F)cc2[nH]1 | 2% | 19% | -1% | 95% (active) | inactive | inactive | inactive | inactive
COc1ccc(NC(=O)Nc2ccc(C)c(-c3ccc(C(=O)Nc4ccncc4)cc3)c2)cc1 | 50% (active) | 39% | 4% | 99% (active) | inactive | inactive | inactive | inactive
CCn1c2c(c(=N)c3ccccc31)CCC2 | 61% (active) | 11% | 8% | 83% (active) | inactive | inactive | inactive | inactive
c1ccc(Oc2ccc(Nc3ccnc(Nc4cccc(CNCCCN5CCOCC5)c4)n3)cc2)cc1 | 50% (active) | -1% | -1% | 100% (active) | inactive | inactive | inactive | inactive
COc1cccc(-c2csc(C(=O)NCC3CCN(Cc4ccc(C(C)(C)C)cc4)C3)c2)c1 (stereo not drawn) | 10% | 30% | -2% | 95% (active) | inactive | inactive | inactive | inactive
COc1ccc2nc(N3CCNCC3)nc(NCCCc3ccccc3)c2c1 | 43% | 31% | -3% | 100% (active) | inactive | inactive | inactive | inactive
COc1ccc(-c2cccc(NC(=O)c3cccc(C#N)c3)c2)cc1CN(C)CCO | 30% | 28% | -7% | 96% (active) | inactive | inactive | inactive | inactive
COCCSc1nc2scc(C)c2c(=O)n1Cc1cccc(OC)c1 | 33% | 0% | -8% | 92% (active) | inactive | inactive | inactive | inactive
COc1ccc(-n2ccnc2SCC(=O)Nc2cccc(C(F)(F)F)c2)c(OC)c1 | 88% (active) | -10% | 3% | 98% (active) | inactive | inactive | inactive | inactive
CN1CCN(Cc2cccc(-c3cc4nccc(Nc5ccc(Oc6ccccc6)cc5)c4cc3Cl)c2)CC1 | 96% (active) | 10% | -3% | 101% (active) | inactive | inactive | inactive | inactive
COc1ccc2nccc([C@H](O)CN3CCC(NCc4nc5c(F)cccc5[nH]4)CC3)c2c1 | 0% | 0% | -1% | 98% (active) | inactive | inactive | inactive | inactive
O=C(C=Cc1ccc(Cl)c(Cl)c1)NCCCCCN1CCC(CCNC(=O)/C=C/c2ccccc2)CC1 | 1% | 25% | -7% | 97% (active) | inactive | inactive | inactive | inactive
O=C(Nc1ccc(OC2CCN(Cc3ccsc3)C2)c(Cl)c1)c1ccco1 (stereo not drawn) | 96% (active) | -6% | -5% | 93% (active) | inactive | inactive | inactive | inactive
COCCCNc1nc2cc(OC)c(OC)cc2c2nc(-c3ccccc3)nn12 | 97% (active) | 6% | -6% | 95% (active) | inactive | inactive | inactive | inactive
CC(NC(=O)c1cc(-c2ccccc2)nc2c1cnn2C(C)C)C1CC1 (stereo not drawn) | 88% (active) | 35% | -2% | 101% (active) | inactive | inactive | inactive | inactive
CCCCCc1cc(O)c2c(c1)OC(C)(C)C=C2C1=CCN(Cc2ccsc2)CC1 | 48% | 20% | -1% | 98% (active) | inactive | inactive | inactive | inactive
Nc1nccc2ccc(-c3ccsc3)cc12 | 89% (active) | 38% | 4% | 100% (active) | inactive | inactive | inactive | inactive

Structure (SMILES) | growth inhibition [1] | inhibition [2] | inhibition [3] | growth inhibition [4] | outcome [5] | outcome [6] | outcome [7] | outcome [8]
COc1ccc(C2C(C(=O)Nc3cc(Cl)c(OC)cc3OC)c3ccccc3C(=O)N2C)cc1 (stereo not drawn) | 98% (active) | 14% | 4% | 101% (active) | inactive | inactive | inactive | inactive
O=C(Nc1ccc(N2CCN(c3ncccc3C(F)(F)F)CC2)nc1)c1cccs1 | 40% | 7% | -7% | 83% (active) | inactive | inactive | inactive | inactive
C=C[C@]1(C)C[C@@H](OC(=O)c2n[nH]c3ccccc3c2=O)[C@]2(C)[C@H](C)CC[C@]3(CCC(=O)[C@H]32)[C@@H](C)[C@@H]1O | 84% (active) | -6% | 0% | 96% (active) | inactive | inactive | inactive | inactive
Cc1cccc2[nH]c(-c3cccc(-c4ccc(NC(=O)CN5CCOCC5)cc4)c3)nc12 | 12% | 59% (active) | 4% | 94% (active) | inactive | inactive | inactive | inactive
Cn1cnc(CCNC(=O)c2cccc(-c3ccc(-c4nc5ccc(F)cc5[nH]4)cc3)c2)c1 | 5% | 26% | 4% | 88% (active) | inactive | inactive | inactive | inactive
C[C@H](NC(=O)[C@H](CCCCNC(=O)OC(C)(C)C)NC(=O)OC(C)(C)c1ccc(-c2ccccc2)cc1)C(=O)OCc1ccccc1 | 1% | 4% | -7% | 97% (active) | inactive | inactive | inactive | inactive
CS(=O)(=O)c1ccc(CNCc2ccc(-c3cccc(-c4nc5ccccc5[nH]4)c3)cc2)cc1 | 88% (active) | 17% | -7% | 100% (active) | inactive | inactive | inactive | inactive
O=C(Nc1cc(Cl)cc(Cl)c1)Nc1ccnc2ccccc12 | 65% (active) | 15% | -2% | 96% (active) | inactive | inactive | inactive | inactive
O=C(C=Cc1ccc(Cl)c(Cl)c1)NCCCCCN1CCC(CCNC(=O)c2ccc3c(c2)OCO3)CC1 | 2% | 35% | -3% | 99% (active) | inactive | inactive | inactive | inactive
CCc1cn2c3c(cc(C(=O)N[C@@H](Cc4ccccc4)[C@H](O)CNC4CCCC4)cc13)N(C)S(=O)(=O)CC2 | 99% (active) | 6% | -8% | 100% (active) | inactive | inactive | inactive | inactive
Cc1ccccc1C1CCN(C2CCC(NC(=O)/C=C/c3ccc(F)cc3)CC2)CC1 (stereo not drawn) | 30% | 61% (active) | -2% | 87% (active) | inactive | inactive | inactive | inactive
COc1ccc(Nc2cc(C)nc(Nc3ccc(NC(C)=O)cc3)n2)cc1 | 31% | 16% | -1% | 98% (active) | inactive | inactive | inactive | inactive
N#Cc1cccc(C(=O)Nc2ccc(-c3nc4ccccc4[nH]3)cc2)c1 | 38% | 33% | -2% | 91% (active) | inactive | inactive | inactive | inactive
O=[N+]([O-])c1ccc(C(O)P(=O)(c2ccccc2)c2ccccc2)cc1 (stereo not drawn) | 1% | 1% | 0% | 98% (active) | inactive | inactive | inactive | inactive
COc1c(Br)cc(Br)cc1C(C)=O | -2% | 3% | 1% | 95% (active) | inactive | inactive | inactive | inactive
Cc1cccc2[nH]c(-c3ccc(-c4ccc(CNC(C)C)cc4)cc3)nc12 | 62% (active) | 12% | 0% | 99% (active) | inactive | inactive | inactive | inactive
N#CNC(=NCCCSc1csc(N=C(N)N)n1)NCCCCCCCCN=C(NC#N)NCCSCc1csc(N=C(N)N)n1 | 24% | -1% | -4% | 91% (active) | inactive | inactive | inactive | inactive
COc1cccc(NC(=O)NC2CCN(c3ccnc(Nc4ccc(F)cc4)n3)C2)c1 (stereo not drawn) | 71% (active) | 9% | -2% | 100% (active) | inactive | inactive | inactive | inactive
CC(C)n1ncc2c(C(=O)N3CCCCCC3)cc(-c3ccccc3)nc21 | 42% | -12% | 2% | 97% (active) | inactive | inactive | inactive | inactive
COc1ccc(NC(=O)CCNc2cc(C)nc(NCCOc3ccccc3)n2)cc1 | 2% | 0% | -1% | 96% (active) | inactive | inactive | inactive | inactive
